Results on 20 compounds are retold here after PubChem BioAssay.

A number with no mark means an inactive call. For some of these results: Measured potencies and affinities stand elsewhere. Calls of active or inactive are those of the source. Unless noted, no rule for the calls is given here.

A short description of experiment [1]: antimalarial activity against Dd2 strain (AID 2302;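 active = growth inhibition above 50% at the single 2 µM test dose, taken to imply half-maximal potency below 2 µM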;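 also: 0% = DMSO untreated growth and 100% = chloroquine plus artemisinin killed control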). As to conditions: P. falciparum Dd2 in RBCs, LDH growth readout, 72 h; at 2 µM; stronger effect = higher value.
Experiment [2] is described as follows: human hepatoma cell viability loss – ATP luminescence, cytotoxicity control for P. falciparum antimalarial project, primary screen (AID 2303;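 active = inhibition above 50%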;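 also: 0% = DMSO wells and 100% = digitonin-killed cells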). To be noted: HepG2 viability, 24-48 h, at 10 µM, stronger effect = higher value.
The target in experiment [3] is L-lactate dehydrogenase (Plasmodium falciparum (isolate CDC / Honduras)) (UniProt Q27743). The experiment can be described thus: PfLDH activity inhibition – cell lysate, 3D7 strain, counter-screen for P. falciparum growth inhibition project (AID 2304).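 Also: 0% = vehicle and 100% = reference inhibitor.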 To be noted: P. falciparum 3D7 crude extract, LDH APAD/NBT absorbance; at 2 µM; stronger effect = higher value. For orientation: The purpose of a counterscreen is to sort out artefacts and off-target activity.

The nature of experiment [4]: inhibition of 3D7 malaria parasite growth – strain 3D7 (AID 2306).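 Also: 0% = DMSO wells and 100% = chloroquine plus artemisinin control wells.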 To be noted: P. falciparum 3D7 erythrocytic growth, LDH absorbance, 72 h; at 2 µM; stronger effect = higher value.
Experiment [5] has as its target Calcium-dependent protein kinase 1 (Plasmodium falciparum (isolate 3D7)) (UniProt P62344). Description: PfCDPK1 kinase inhibitors, biochemical, TCAMS library (AID 1159585; cut-off not given, nearly all actives have IC50 up to about 0.98 µM;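 also: inhibitors leave more ATP so luminescence rises with inhibition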). To be noted: recombinant PfCDPK1, Kinase-Glo ATP depletion luminescence. (In general: In Kinase-Glo more light means more ATP remaining.)
The target of experiment [6] is Plasmodium falciparum protein kinase 6 (PK6, PF3D7_1337100) (UniProt Q8IDW1). The experiment can be described thus: PfPK6 kinase inhibitors, biochemical, TCAMS library (AID 1159586). As to conditions: recombinant PfPK6, Kinase-Glo ATP depletion luminescence.
In experiment [7] the target is Protein kinase 7 (PK7), Plasmodium falciparum 3D7 (PF3D7_0213400) (UniProt Q7YTF7). The experiment can be described thus: inhibition of Plasmodium PK7 catalytic activity – biochemical, TCAMS antimalarial set, Kinase-Glo luminescence (AID 1159587). As to conditions: recombinant PfPK7, Kinase-Glo ATP depletion luminescence.
The target in experiment [8] is Calcium-dependent protein kinase 4 (Plasmodium falciparum (isolate 3D7)) (UniProt Q8IBS5). The experiment can be described thus: PfCDPK4 kinase inhibitors, biochemical, TCAMS library (AID 1159588; cut-off not given, nearly all actives have IC50 up to about 0.91 µM). As to conditions: recombinant PfCDPK4, Kinase-Glo ATP depletion luminescence.
Chain of Calcium-dependent protein kinase 4 (Plasmodium falciparum (isolate 3D7)) (Q8IBS5 whole entry, looked up): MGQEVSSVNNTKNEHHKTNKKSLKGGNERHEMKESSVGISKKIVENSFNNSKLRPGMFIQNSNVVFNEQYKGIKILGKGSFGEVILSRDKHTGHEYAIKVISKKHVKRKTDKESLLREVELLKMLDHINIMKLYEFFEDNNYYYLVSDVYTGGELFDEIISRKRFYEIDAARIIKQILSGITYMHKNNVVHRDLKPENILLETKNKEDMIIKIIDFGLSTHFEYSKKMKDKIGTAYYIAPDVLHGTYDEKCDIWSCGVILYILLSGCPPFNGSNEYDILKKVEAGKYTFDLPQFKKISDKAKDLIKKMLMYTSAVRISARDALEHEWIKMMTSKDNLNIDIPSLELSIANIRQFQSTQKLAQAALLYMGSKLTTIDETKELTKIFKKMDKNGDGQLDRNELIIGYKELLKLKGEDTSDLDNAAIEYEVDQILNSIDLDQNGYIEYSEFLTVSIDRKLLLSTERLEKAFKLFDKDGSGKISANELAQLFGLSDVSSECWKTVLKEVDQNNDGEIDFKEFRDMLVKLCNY

Chain of Protein kinase 7 (PK7), Plasmodium falciparum 3D7 (PF3D7_0213400) (Q7YTF7 1-343): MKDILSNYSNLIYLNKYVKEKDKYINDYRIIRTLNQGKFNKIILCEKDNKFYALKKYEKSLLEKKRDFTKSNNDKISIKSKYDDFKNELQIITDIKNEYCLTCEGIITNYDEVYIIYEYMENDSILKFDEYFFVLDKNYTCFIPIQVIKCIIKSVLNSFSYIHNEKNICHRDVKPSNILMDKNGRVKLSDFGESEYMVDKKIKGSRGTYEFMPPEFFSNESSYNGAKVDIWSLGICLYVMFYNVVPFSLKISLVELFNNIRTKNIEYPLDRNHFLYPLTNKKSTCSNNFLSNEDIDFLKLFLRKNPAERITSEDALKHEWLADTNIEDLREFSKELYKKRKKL
Chain of Calcium-dependent protein kinase 1 (Plasmodium falciparum (isolate 3D7)) (P62344 whole entry, looked up): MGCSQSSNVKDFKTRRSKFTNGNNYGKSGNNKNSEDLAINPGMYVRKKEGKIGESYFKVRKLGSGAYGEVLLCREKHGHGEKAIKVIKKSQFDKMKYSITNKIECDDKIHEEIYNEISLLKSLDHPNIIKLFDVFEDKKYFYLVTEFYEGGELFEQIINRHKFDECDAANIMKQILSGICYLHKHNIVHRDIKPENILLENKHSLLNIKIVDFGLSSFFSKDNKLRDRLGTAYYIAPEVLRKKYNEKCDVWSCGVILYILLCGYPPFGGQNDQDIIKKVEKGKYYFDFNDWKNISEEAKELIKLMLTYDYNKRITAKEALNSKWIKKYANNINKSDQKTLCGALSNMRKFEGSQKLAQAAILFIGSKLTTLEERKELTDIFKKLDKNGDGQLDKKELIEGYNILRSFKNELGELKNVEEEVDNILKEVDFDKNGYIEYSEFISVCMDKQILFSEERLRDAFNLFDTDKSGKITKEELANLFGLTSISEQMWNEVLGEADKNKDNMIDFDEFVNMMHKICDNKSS
Chain of L-lactate dehydrogenase (Plasmodium falciparum (isolate CDC / Honduras)) (Q27743 whole entry, looked up): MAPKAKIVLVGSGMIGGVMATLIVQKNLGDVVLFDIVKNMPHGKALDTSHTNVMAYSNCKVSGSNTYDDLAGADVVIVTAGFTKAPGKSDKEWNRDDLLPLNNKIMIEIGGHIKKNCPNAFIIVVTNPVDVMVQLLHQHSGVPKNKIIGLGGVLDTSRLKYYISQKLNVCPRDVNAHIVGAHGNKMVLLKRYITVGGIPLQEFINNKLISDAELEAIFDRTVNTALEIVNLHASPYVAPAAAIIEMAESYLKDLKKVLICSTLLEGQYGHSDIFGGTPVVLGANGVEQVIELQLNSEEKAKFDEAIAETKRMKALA
Chain of Plasmodium falciparum protein kinase 6 (PK6, PF3D7_1337100) (Q8IDW1 1-305): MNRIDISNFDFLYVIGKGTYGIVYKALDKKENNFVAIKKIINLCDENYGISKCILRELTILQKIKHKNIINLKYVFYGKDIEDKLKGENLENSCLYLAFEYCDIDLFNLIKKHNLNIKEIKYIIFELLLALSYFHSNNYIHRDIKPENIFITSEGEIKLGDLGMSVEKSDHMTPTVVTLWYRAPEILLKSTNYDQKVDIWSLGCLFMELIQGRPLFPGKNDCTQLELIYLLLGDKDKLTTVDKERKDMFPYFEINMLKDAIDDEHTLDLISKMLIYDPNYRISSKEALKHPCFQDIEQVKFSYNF

Regarding `Cc1ccc(NC(=O)c2cc(Br)cc(N3CCCN(C)CC3)c2)cc1F`, the growth inhibition in experiment [1] was 1%; in experiment [4], 87% (active). Besides, the inhibition is 15% in experiment [2] and -2% in experiment [3]. Moreover, the result in experiment [5], in experiment [6], in experiment [7] and in experiment [8] was inactive.

With `CCCCc1cc(N2CCC(NC(C)=O)C2)nc(Nc2ccc(C)cc2)n1` (stereo not given), the growth inhibition in experiment [1] is 1%; in experiment [4], 95% (active). For the same compound, the inhibition was 2% in experiment [2] and -8% in experiment [3]. Also, the outcome in experiment [5], in experiment [6], in experiment [7] and in experiment [8] was inactive.

On to `CCCC(=O)NC(c1ccc(C(C)C)cc1)c1ccc2cccnc2c1O` (stereo not given), for which the values for the growth inhibition in experiment [1] and in experiment [4] were 37% and 90% (active), respectively. The inhibition is 50% (active) in experiment [2] and 0% in experiment [3]. In addition, the outcome in experiment [5], in experiment [6], in experiment [7] and in experiment [8] was inactive.

Consider `CCC(C)OC(=O)C1=C(C)NC2=C(C(=O)CC(c3ccc(OC)c(OC)c3)C2)C1c1ccc(O)cc1` (stereo not given), for which the growth inhibition is 97% (active) in experiment [1] and 101% (active) in experiment [4]. The inhibition in experiment [2] was 3%; in experiment [3], 6%. For the same compound, the outcome in experiment [5], in experiment [6], in experiment [7] and in experiment [8] was inactive.

Take `CCOC(=O)C(C(=O)OCC)c1nc(C)ns1`: the growth inhibition in experiment [1] is -3%; in experiment [4], 99% (active). Besides, the inhibition in experiment [2] was 10%; in experiment [3] it was -3%. In addition, the outcome in experiment [5], in experiment [6], in experiment [7] and in experiment [8] was inactive.

With `Cc1cccc(NC(=O)c2ccc(C(=O)NC3CCN(CC4CCCCC4)C3)cc2)c1` (stereo not given), the growth inhibition was 3% in experiment [1] and 88% (active) in experiment [4]. The inhibition is 17% in experiment [2] and -3% in experiment [3]. The result in experiment [5], in experiment [6], in experiment [7] and in experiment [8] was inactive.

On to `CN(C)CC(O)C(O)(c1ccccc1)c1ccc(F)cc1` (stereo not given), for which the results for the growth inhibition in experiment [1] and in experiment [4] were 10% and 93% (active), respectively. Moreover, the inhibition in experiment [2] is -10%; in experiment [3], 4%. The result in experiment [5], in experiment [6], in experiment [7] and in experiment [8] was inactive.

Take `Cc1cc(N2CCCC2)nc(Nc2ccc(NC(=O)c3ccccc3C)cc2)n1`: the growth inhibition in experiment [1] is 40%; in experiment [4] it was 100% (active). Also, the inhibition in experiment [2] is 22%; in experiment [3], 2%. The result in experiment [5], in experiment [6], in experiment [7] and in experiment [8] was inactive.

On to `CN(C)C1CCN(CC#Cc2cc3ncnc(Nc4ccc(OCc5cccc(F)c5)c(Cl)c4)c3s2)CC1`, for which the growth inhibition in experiment [1] was 5%; in experiment [4], 85% (active). For the same compound, the inhibition in experiment [2] was 34%; in experiment [3] it was -5%. Also, the result in experiment [5], in experiment [6], in experiment [7] and in experiment [8] was inactive.

Turning to `O=c1ccc2ccc(F)c3c2n1CC3CN1CCC(NCc2cccc(-c3ccccc3F)c2)CC1` (stereo not given), the growth inhibition in experiment [1] was 6%; in experiment [4], 100% (active). The inhibition in experiment [2] was 29%; in experiment [3], -1%. Besides, the outcome in experiment [5], in experiment [6], in experiment [7] and in experiment [8] was inactive.

As for `CNc1ccc(CNCc2cccc(-c3ccc(-c4nc5c(C)cccc5[nH]4)cc3)c2)cc1`, the growth inhibition in experiment [1] is 83% (active); in experiment [4] it was 102% (active). Also, the inhibition was 26% in experiment [2] and -4% in experiment [3]. The result in experiment [5], in experiment [6], in experiment [7] and in experiment [8] was inactive.

`CN(C)CCOc1cc(NC(=O)Nc2ccc(Oc3ccccc3)cc2)ccc1I`: the growth inhibition is 4% in experiment [1] and 89% (active) in experiment [4]. Also, the inhibition in experiment [2] was 13%; in experiment [3], 4%. Also, the outcome in experiment [5], in experiment [6], in experiment [7] and in experiment [8] was inactive.

For the compound `C=CCCCNCC(NCCCNc1cc(=O)c2ccccc2[nH]1)c1cc(Br)cc(Br)c1` (stereo not given), the growth inhibition in experiment [1] is 19%; in experiment [4], 94% (active). Also, the inhibition in experiment [2] is -3%; in experiment [3], -1%. Besides, the outcome in experiment [5], in experiment [6], in experiment [7] and in experiment [8] was inactive.

Turning to `CNC(=O)C1Cc2c([nH]c3ccc(Br)cc23)C2(CCN(CCc3ccccc3)CC2)N1` (stereo not given), the growth inhibition was 60% (active) in experiment [1] and 101% (active) in experiment [4]. In addition, the inhibition in experiment [2] is 15%; in experiment [3] it was -2%. For the same compound, the outcome in experiment [5], in experiment [6], in experiment [7] and in experiment [8] was inactive.

Turning to `c1cc(-c2ccc(CNCc3ccsc3)cc2)cc(-c2nc3ccccc3[nH]2)c1`, the growth inhibition in experiment [1] is 82% (active); in experiment [4], 101% (active). For the same compound, the inhibition in experiment [2] is 46%; in experiment [3], 2%. For the same compound, the outcome in experiment [5], in experiment [6], in experiment [7] and in experiment [8] was inactive.

In the case of `COc1cc(OC)c(NC(=O)C2c3ccccc3C(=O)N(C)C2c2cccs2)cc1Cl` (stereo not given), the results for the growth inhibition in experiment [1] and in experiment [4] were 52% (active) and 99% (active), respectively. For the same compound, the inhibition in experiment [2] was 4%; in experiment [3] it was -5%. The result in experiment [5], in experiment [6], in experiment [7] and in experiment [8] was inactive.

Take `CCCCCCCN1CC[C@@H](CCCc2ccnc3ccc(OCCN4CCNCC4)cc23)[C@@H](CC)C1`: the growth inhibition is 98% (active) in experiment [1] and 101% (active) in experiment [4]. The figures for the inhibition in experiment [2] and in experiment [3] were 82% (active) and -2%, respectively. The outcome in experiment [5], in experiment [6], in experiment [7] and in experiment [8] was inactive.

For the compound `Cc1nc(N)nc(N)c1-c1ccc2ccccc2c1`, the figures for the growth inhibition in experiment [1] and in experiment [4] were 2% and 97% (active), respectively. Also, the inhibition is 60% (active) in experiment [2] and 6% in experiment [3]. In addition, the result in experiment [5], in experiment [6], in experiment [7] and in experiment [8] was inactive.

Consider `COc1ccc(CNCc2cccc(-c3ccc(-c4nc5c(C)cccc5[nH]4)cc3)c2)cc1`, for which the growth inhibition was 70% (active) in experiment [1] and 101% (active) in experiment [4]. In addition, the inhibition in experiment [2] is 23%; in experiment [3], 7%. The outcome in experiment [5], in experiment [6], in experiment [7] and in experiment [8] was inactive.

`Nc1c2nc(-c3c(F)cccc3Cl)[nH]c(=O)c2nc(=O)n1-c1ccccc1`: the figures for the growth inhibition in experiment [1] and in experiment [4] were 0% and 95% (active), respectively. Also, the inhibition is 52% (active) in experiment [2] and 2% in experiment [3]. The result in experiment [5], in experiment [6], in experiment [7] and in experiment [8] was inactive.

What is called inhibition is the relative decrease from the control value, in per cent.
